Results reported in PubChem BioAssay.
Where “and” joins values, the source holds several entries; their conditions need not be identical. Equal entries are not always repeated. Calls of active or inactive are those of the source.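 The calls were made as follows, unless noted: active = thallium flux through the channel raised or lowered by more than 3 SD from vehicle-only wells, actives on both sides; inactive = the rest.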

Assays:
[1] = stimulators of nuclear beta-catenin in C2C12, primary screen, imaging, WNT3A-conditioned medium, mouse C2C12, NPC library (AID 1117326; in the data active = nuclear beta-catenin stimulation mostly above about 4.2%, no sharp cut-off; inactive = mostly below about 10%); conditions: stronger effect = higher value
[2] = stimulators of insulin release from INS-1E, primary screen, cell-based, 5 mM glucose, NPC library (AID 1117329;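 active = compound raises insulin release from rat beta cells at 5 mM glucose, no numeric limit stated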); conditions: rat INS-1E insulin secretion, at 10 µM, stronger effect = higher value
[3] = growth inhibition of GSK3B-pretreated HCT116 cells – cell-based, CellTiter-Glo, 0.2 to 20 µM (AID 1117336;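 active = compounds lowering colon cancer cell viability after pretreatment blocking the GSK3B kinase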); conditions: HCT116 viability after GSK3B inhibitor, at 20 µM, stronger effect = higher value
[4] = inhibition of endothelial tube formation, primary screen, imaging, VEGF stimulated, CD31 staining, tube area, NPC library (AID 1117340;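 active = compound that reduces growth-factor-driven endothelial tube area in a mixed cell culture, no cutoff stated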); conditions: VEGF-stimulated ADSC/ECFC co-culture, at 10 µM, stronger effect = higher value
[5] = glucagon-like peptide 1 release enhancers, primary assay, NCI-H716 cell line, NPC library (AID 1117341;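 active = compound raises GLP1 secretion from the human gut endocrine cells, with no numeric limit stated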); conditions: NCI-H716 cells, at 10 µM, stronger effect = higher value
[6] = HCT116 colon cancer cell growth inhibition, primary screen, CellTiter-Glo luminescence, NPC library (AID 1117342;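 active = compounds that lower survival of HCT116 colon cancer cells in the luminescence readout, no numeric limit stated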); conditions: at 20 µM (top of the series)
[7] = CellTiter-Glo luminescent readout of SW480 viability loss, NPC library primary (AID 1117343;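 active = compounds that lower viability of the colon cancer cells in the luminescence readout, with no numeric limit stated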); conditions: CellTiter-Glo luminescence; at 20 µM (top of the series)
[8] = decreased DLD-1 cellular survival, CellTiter-Glo luminescent readout, NPC compound collection, primary HTS (AID 1117346;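 active = compounds that lower survival of DLD-1 colon cancer cells in the luminescence readout, no cutoff given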); conditions: DLD-1 viability, CellTiter-Glo luminescence; at 20 µM (top of the series)
[9] = target: 6-phosphogluconate dehydrogenase, decarboxylating (Homo sapiens) (UniProt P52209); assay: 6PGD enzyme inhibitors, primary screen, biochemical, human, recombinant enzyme, NADPH absorbance (AID 1159550;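 active = at least 20% inhibition of 6-phosphogluconate dehydrogenase activity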); conditions: recombinant 6PGD, NADPH absorbance 341 nm; at 10 µM; stronger effect = higher value
[10] = modulation of C. elegans fzo-1 (AID 1259413; call rule not given here;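 also: fzo-1 mutant C. elegans worms in liquid wells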); conditions: C. elegans fzo-1 modulator screen, mean read-out; stronger effect = higher value
[11] = differential killing of epithelial or mesenchymal cells, primary screen, imaging, PC-3E GFP, TEM4-18 mCherry, co-culture (AID 1345086;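 active = compounds killing one labelled cell type while sparing the other, by normalised counts and ratio limits, not self-fluorescent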;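 as to all read-outs here: cells exposed to compound for 72 h before imaging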;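 as to red/green cell ratio (normalised): normalised mesenchymal count divided by normalised epithelial count so high means epithelial killing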); conditions: imaging cell counts, at 1 µM; for red/green cell ratio (normalised): actives lie on both sides, counts scaled to control wells, 1 = unselective
[12] = survival rescue of mitochondrial mutant cells in low glucose, primary screen, MELAS cybrids, Rieske KO mouse fibroblasts, CellTiter-Glo (AID 1508586;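 active = mean z-score across replicates of 1.96 or higher in either the MELAS or the Rieske mutant cell line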;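 also: z relative to plate mean and SD of compound and empty wells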)
[13] = target: NAD(+) hydrolase SARM1 (Homo sapiens) (UniProt Q6SZW1); assay: SARM1 TIR NADase inhibitors, cell lysate, NAD-Glo luminescence (AID 1508614;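 active = compound whose remaining NAD level is above about 45 nM, limit read from the data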;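 also: higher remaining NAD means stronger inhibition of SARM1 NADase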); conditions: SAM-TIR HEK293T lysate NADase, at 1 µM, stronger effect = higher value
[14] = target: Mitogen-activated protein kinase 7 (Homo sapiens) (UniProt Q13164); assay: ERK5 transactivation activators in reporter cells, primary screen, cell-based, HTS (AID 1508626;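 active = luciferase signal above three times the same-plate solvent-only control wells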;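 also: luciferase driven by Gal4-ERK5 fusion binding five Gal4 sites before minimal TATA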); conditions: HeLa Gal4-ERK5 transactivation, 18 h, at 5 µM, stronger effect = higher value
F380Y = assay: modulators of BK channel variants, profiling panel, selectivity assay, cell-based, U2OS BacMam, thallium flux, beta subunits (AID 1259406); conditions: at 30 µM;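 also: initial slope of Thallos dye fluorescence rise after thallium is added; log ratio against the mean of 0.3% DMSO vehicle wells on the same plate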
F380Y/beta1 = assay: as above; conditions: at 30 µM
F380Y/beta2Delta = assay: as above; conditions: at 30 µM
[15] = sensitizers of A549 cells to miR-34 induction, primary screen, imaging, A549 dox-inducible miR-34, nuclei and caspase counts (AID 1347080;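 active = compounds whose cell count with miR-34 switched on is under 0.7 times the count with it off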); conditions: A549 miR-34 inducible, Hoechst nuclei count, 48 h
[16] = measured here: epithelial PC-3E GFP cell survival
[17] = measured here: mesenchymal TEM4-18 mCherry cell survival
[18] = MELAS cybrid survival, CellTiter-Glo 48 h, stronger effect = higher value
[19] = Rieske KO mouse fibroblast survival, CellTiter-Glo 72 h
[20] = stronger effect = lower value, cell number ratio, induced over uninduced
[21] = measured here: relative caspase fold change +Dox/-Dox
[22] = measured here: total cells with miR-34 induction, stronger effect = lower value
[23] = measured here: total cells without miR-34 induction

NAD(+) hydrolase SARM1 (Homo sapiens), sequence (Q6SZW1 whole entry, looked up, the tested form may be a part): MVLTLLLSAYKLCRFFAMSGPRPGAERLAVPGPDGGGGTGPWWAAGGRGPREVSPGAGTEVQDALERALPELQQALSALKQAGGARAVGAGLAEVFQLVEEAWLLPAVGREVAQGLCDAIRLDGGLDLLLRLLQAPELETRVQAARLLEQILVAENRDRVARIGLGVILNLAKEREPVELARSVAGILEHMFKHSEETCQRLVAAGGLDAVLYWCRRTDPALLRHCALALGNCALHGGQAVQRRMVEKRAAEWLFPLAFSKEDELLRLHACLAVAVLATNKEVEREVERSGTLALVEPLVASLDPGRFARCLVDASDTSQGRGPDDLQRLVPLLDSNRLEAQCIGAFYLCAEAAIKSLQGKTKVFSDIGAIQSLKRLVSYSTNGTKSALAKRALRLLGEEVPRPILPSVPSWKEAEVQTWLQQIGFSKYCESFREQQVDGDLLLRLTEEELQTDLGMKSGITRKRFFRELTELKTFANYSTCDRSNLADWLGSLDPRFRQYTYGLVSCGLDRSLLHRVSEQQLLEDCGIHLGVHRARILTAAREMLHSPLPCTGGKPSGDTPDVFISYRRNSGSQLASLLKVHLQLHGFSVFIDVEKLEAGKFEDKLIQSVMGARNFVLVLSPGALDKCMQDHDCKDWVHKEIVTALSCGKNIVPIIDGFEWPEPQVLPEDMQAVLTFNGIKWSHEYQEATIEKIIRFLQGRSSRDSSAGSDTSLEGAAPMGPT
6-phosphogluconate dehydrogenase, decarboxylating (Homo sapiens), sequence (P52209 whole entry, looked up): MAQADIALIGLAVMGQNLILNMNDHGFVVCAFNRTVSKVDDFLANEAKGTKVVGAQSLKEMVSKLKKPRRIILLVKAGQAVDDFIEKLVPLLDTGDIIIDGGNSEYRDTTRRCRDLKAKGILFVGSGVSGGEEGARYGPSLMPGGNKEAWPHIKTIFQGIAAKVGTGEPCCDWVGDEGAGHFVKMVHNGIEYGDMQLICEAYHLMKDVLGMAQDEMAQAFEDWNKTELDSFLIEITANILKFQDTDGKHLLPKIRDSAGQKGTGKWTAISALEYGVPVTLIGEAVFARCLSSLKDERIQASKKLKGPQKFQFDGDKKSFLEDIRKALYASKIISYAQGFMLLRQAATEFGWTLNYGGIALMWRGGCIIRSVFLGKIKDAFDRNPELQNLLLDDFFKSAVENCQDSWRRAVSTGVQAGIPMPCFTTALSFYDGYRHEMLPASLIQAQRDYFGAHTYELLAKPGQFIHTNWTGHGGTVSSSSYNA
Mitogen-activated protein kinase 7 (Homo sapiens), sequence (Q13164 whole entry, looked up, the tested form may be a part): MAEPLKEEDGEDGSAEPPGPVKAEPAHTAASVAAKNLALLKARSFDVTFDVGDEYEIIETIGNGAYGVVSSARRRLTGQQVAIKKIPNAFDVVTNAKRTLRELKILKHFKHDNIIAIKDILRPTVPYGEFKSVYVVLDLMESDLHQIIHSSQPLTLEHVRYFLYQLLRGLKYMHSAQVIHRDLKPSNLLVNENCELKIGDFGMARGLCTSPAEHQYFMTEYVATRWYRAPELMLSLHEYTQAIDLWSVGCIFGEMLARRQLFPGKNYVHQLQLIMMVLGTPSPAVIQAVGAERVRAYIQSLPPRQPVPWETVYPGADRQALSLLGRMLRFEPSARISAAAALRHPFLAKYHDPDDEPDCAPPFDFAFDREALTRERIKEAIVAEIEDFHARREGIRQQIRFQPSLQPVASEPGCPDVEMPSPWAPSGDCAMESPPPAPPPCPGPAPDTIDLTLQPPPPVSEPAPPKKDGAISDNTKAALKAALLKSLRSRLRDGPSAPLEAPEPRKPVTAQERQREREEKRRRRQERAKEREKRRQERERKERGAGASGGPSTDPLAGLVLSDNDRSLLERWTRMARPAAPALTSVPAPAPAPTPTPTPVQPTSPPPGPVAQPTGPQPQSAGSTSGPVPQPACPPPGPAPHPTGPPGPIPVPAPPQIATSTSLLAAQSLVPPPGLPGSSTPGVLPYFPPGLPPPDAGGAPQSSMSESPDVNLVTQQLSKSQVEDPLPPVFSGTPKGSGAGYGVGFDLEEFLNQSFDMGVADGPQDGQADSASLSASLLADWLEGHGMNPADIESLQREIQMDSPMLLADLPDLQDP

CCc1cccc2c3c([nH]c12)C(CC)(CC(=O)O)OCC3 (stereo not given)
inactive: nuclear beta-catenin stimulation ([1]; at 10 µM) 0.9% | insulin secretion stimulation [2] -0.3% | viability decrease [3] -31.2% | tube area decrease [4] -16.6% | GLP1 secretion stimulation [5] -0.9% | inhibition of viability [6] 1.5% | viability decrease (inhibition) [7] -4.5% | viability decrease (inhibition) [8] -11.6% | inhibition [9] -23.2% | mean signal [10] 230 | red/green cell ratio (normalised) [11] 1.13 | z-score [12, 18] -0.968 | remaining NAD [13] 10 nM | luciferase signal [14] 164 AU | log fold change Tl+ flux (F380Y) 0.0338 | log fold change Tl+ flux (F380Y/beta1) 0.0385 | log fold change Tl+ flux (F380Y/beta2Delta) -0.0224
0.9: normalised cell number [11, 16]
1.03: normalised cell number [11, 17]
0.3%: nuclear beta-catenin stimulation ([1]; stimulation, at 2 µM)
-0.359: z-score [12, 19]

OC(CCN1CCCC1)(c1ccccc1)C1CCCCC1 (stereo not given)
10400 and 10100 and 12200: cell count [15, 23]
4.9%: nuclear beta-catenin stimulation ([1]; stimulation, at 2 µM)
inactive: nuclear beta-catenin stimulation ([1]; at 10 µM) 4.7% | insulin secretion stimulation [2] 6.4% | viability decrease [3] -95.6% | tube area decrease [4] -12.4% | GLP1 secretion stimulation [5] 3.4% | inhibition of viability [6] 17.1% | viability decrease (inhibition) [7] 22.1% | viability decrease (inhibition) [8] 10.7% | inhibition [9] -21.9% | mean signal [10] 232 | red/green cell ratio (normalised) [11] 1.05 | fold change [15, 20] 0.976 and 0.849 and 0.894 | z-score [12, 18] 0.381 | remaining NAD [13] 10 nM | luciferase signal [14] 44 AU | log fold change Tl+ flux (F380Y) 0.0696 | log fold change Tl+ flux (F380Y/beta1) 0.0373
0.369: z-score [12, 19]
0.98: normalised cell number [11, 16]
1.12 and 3.13 and 3.87: fold change [15, 21]
active: log fold change Tl+ flux (F380Y/beta2Delta) 0.106
10200 and 8600 and 10900: cell count [15, 22]
1.03: normalised cell number [11, 17]

Clc1ccc2c(c1)C(N1CCNCC1)=Nc1ccccc1O2
0.449 and -0.479: z-score [12, 19]
inactive: nuclear beta-catenin stimulation ([1]; at 10 µM) 0.3% | insulin secretion stimulation [2] 16.5% | viability decrease [3] 46.2% | tube area decrease [4] -3.9% | GLP1 secretion stimulation [5] 15.3% | viability decrease (inhibition) [8] 19.2% | inhibition [9] -21.3% | mean signal [10] 211 | red/green cell ratio (normalised) [11] 1.17 | z-score [12, 18] -0.224 and 0.465 | remaining NAD [13] 10 nM | luciferase signal [14] 32 AU | log fold change Tl+ flux (F380Y/beta1) 0.0215
0.27: normalised cell number [11, 17]
-0.6%: nuclear beta-catenin stimulation ([1]; stimulation, at 2 µM)
active: inhibition of viability [6] 57.3% | viability decrease (inhibition) [7] 90% | log fold change Tl+ flux (F380Y) 0.111 | log fold change Tl+ flux (F380Y/beta2Delta) 0.148
0.23: normalised cell number [11, 16]

Cc1ccccc1C(OCCN(C)C)c1ccccc1 (stereo not given)
1.7%: nuclear beta-catenin stimulation ([1]; stimulation, at 2 µM)
-0.358 and 0.0536: z-score [12, 19]
0.78: normalised cell number [11, 16]
active: insulin secretion stimulation [2] 39.3%
inactive: nuclear beta-catenin stimulation ([1]; at 10 µM) 0.6% | viability decrease [3] -86.6% | tube area decrease [4] 2.8% | GLP1 secretion stimulation [5] 2.1% | inhibition of viability [6] 8.67% | viability decrease (inhibition) [7] 45.8% | viability decrease (inhibition) [8] -5% | inhibition [9] 5.27% | mean signal [10] 231 | red/green cell ratio (normalised) [11] 1.09 | z-score [12, 18] -0.259 and -1.08 | remaining NAD [13] 10 nM | luciferase signal [14] 40 AU | log fold change Tl+ flux (F380Y) 0.0933 and 0.0755 | log fold change Tl+ flux (F380Y/beta1) 0.00351 and 0.0509 | log fold change Tl+ flux (F380Y/beta2Delta) 0.0734 and 0.0188
0.85: normalised cell number [11, 17]

CN1CCCC(n2nc(Cc3ccc(Cl)cc3)c3ccccc3c2=O)CC1 (stereo not given)
1.03: normalised cell number [11, 17]
inactive: nuclear beta-catenin stimulation ([1]; at 10 µM) 1.5% | insulin secretion stimulation [2] 5.8% | viability decrease [3] -40.4% | tube area decrease [4] 21.5% | GLP1 secretion stimulation [5] 5.5% | viability decrease (inhibition) [7] -0.2% | viability decrease (inhibition) [8] 37.8% | inhibition [9] 6.29% | mean signal [10] 269 | red/green cell ratio (normalised) [11] 0.89 | fold change [15, 20] 0.849 and 0.93 and 0.906 | z-score [12, 18] -0.451 and -0.0693 | remaining NAD [13] 10 nM | luciferase signal [14] 88 AU
1.7%: nuclear beta-catenin stimulation ([1]; stimulation, at 2 µM)
active: inhibition of viability [6] 64.8% | log fold change Tl+ flux (F380Y) 0.248 | log fold change Tl+ flux (F380Y/beta1) 0.109 | log fold change Tl+ flux (F380Y/beta2Delta) 0.144
5140 and 8770 and 9440: cell count [15, 22]
0.19 and 0.396: z-score [12, 19]
1.16: normalised cell number [11, 16]
1.32 and 0.694 and 6.18: fold change [15, 21]
6060 and 9430 and 10400: cell count [15, 23]

C/C=C/C(=O)N(CC)c1ccccc1C
1.68 and 2.74 and 1.41: fold change [15, 21]
0.97: normalised cell number [11, 17]
0.88: normalised cell number [11, 16]
8830 and 11400 and 8670: cell count [15, 22]
inactive: nuclear beta-catenin stimulation ([1]; at 10 µM) 1.7% | insulin secretion stimulation [2] -0.4% | viability decrease [3] -18.4% | tube area decrease [4] 12.7% | GLP1 secretion stimulation [5] -3.7% | inhibition of viability [6] -11.3% | viability decrease (inhibition) [7] 19.5% | viability decrease (inhibition) [8] -26.5% | inhibition [9] -11.5% | mean signal [10] 254 | red/green cell ratio (normalised) [11] 1.1 | fold change [15, 20] 0.871 and 0.856 and 0.894 | z-score [12, 18] -0.397 and -0.423 | remaining NAD [13] 10 nM | luciferase signal [14] 64 AU | log fold change Tl+ flux (F380Y) 0.0255 | log fold change Tl+ flux (F380Y/beta1) -0.0381 | log fold change Tl+ flux (F380Y/beta2Delta) -0.0171
-1.25 and -1.17: z-score [12, 19]
0.9%: nuclear beta-catenin stimulation ([1]; stimulation, at 2 µM)
10100 and 13300 and 9700: cell count [15, 23]

CCCNCC(O)COc1ccccc1C(=O)CCc1ccccc1 (stereo not given)
-0.529 and -0.098 and 0.366: z-score [12, 19]
0.1%: nuclear beta-catenin stimulation ([1]; stimulation, at 2 µM)
active: insulin secretion stimulation [2] 32.4% | log fold change Tl+ flux (F380Y) 0.197 | log fold change Tl+ flux (F380Y/beta2Delta) 0.0815
inactive: nuclear beta-catenin stimulation ([1]; at 10 µM) 0.3% | viability decrease [3] 7.9% | tube area decrease [4] 24.9% | GLP1 secretion stimulation [5] -2.7% | inhibition of viability [6] 32.5% | viability decrease (inhibition) [7] 41% | viability decrease (inhibition) [8] 10.6% | inhibition [9] -5.6% | mean signal [10] 272 | red/green cell ratio (normalised) [11] 1.04 | z-score [12, 18] -0.438 and -0.541 and -0.854 | remaining NAD [13] 10 nM | luciferase signal [14] 116 AU | log fold change Tl+ flux (F380Y/beta1) 0.0626
1.41: normalised cell number [11, 17]
1.35: normalised cell number [11, 16]

COc1ccccc1OCC(O)COC(N)=O (stereo not given)
1.19: normalised cell number [11, 16]
1.16: normalised cell number [11, 17]
-1.9%: nuclear beta-catenin stimulation ([1]; stimulation, at 2 µM)
-0.0724 and 0.212: z-score [12, 19]
inactive: nuclear beta-catenin stimulation ([1]; at 10 µM) -2.7% | insulin secretion stimulation [2] -1.2% | viability decrease [3] -1% | tube area decrease [4] 8.8% | GLP1 secretion stimulation [5] -4% | inhibition of viability [6] -3.97% | viability decrease (inhibition) [7] 11.1% | viability decrease (inhibition) [8] -10.7% | inhibition [9] -17.6% | mean signal [10] 264 | red/green cell ratio (normalised) [11] 0.97 | z-score [12, 18] -0.379 and 0.493 | remaining NAD [13] 10 nM | luciferase signal [14] 56 AU | log fold change Tl+ flux (F380Y) 0.00752 | log fold change Tl+ flux (F380Y/beta1) 0.0402 | log fold change Tl+ flux (F380Y/beta2Delta) -0.0478
